# High-throughput results from PubChem BioAssay.
# This is a sample that favours compounds with a hit; in the whole collection about 6.6% have one here.
# RGS4 inh = inhibitors of human regulator of G protein signaling 4; 390,000 tested, 0.039% active; Transcreener GDP fluorescence polarization, RGS4-accelerated GTP hydrolysis; Potency, µM (doses to about 114 µM), inactives show at the highest dose activity change, negative = inhibition, most hits filed as inhibitors; P49798; AID 504845; also: % is scaled to controls: 0 for no effect and ±100 for the full control effect; nearly all actives have a fitted effect of over 75% in size
# Target sequence (P49798 whole entry, looked up): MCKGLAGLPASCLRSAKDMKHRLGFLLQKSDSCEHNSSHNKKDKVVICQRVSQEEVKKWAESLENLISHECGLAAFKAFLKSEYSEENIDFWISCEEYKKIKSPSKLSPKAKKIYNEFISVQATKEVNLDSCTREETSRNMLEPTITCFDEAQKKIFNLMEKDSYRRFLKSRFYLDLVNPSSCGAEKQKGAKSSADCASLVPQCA
#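 MLSMR compounds (23 nl, pin-transferred) preincubated 10 min at room temperature with a 500nM (2x) first reagent, then RGS4 at 900nM (2x) plus Transcreener GDP mix added; fluorescence polarization (620/688 nm) read before and after 90 min at 30 °C.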
# SW480 rereplic = induces DNA re-replication in SW480 colon adenocarcinoma cells. Potency, µM (doses to about 46.1 µM), without a hit: at the top dose re-replication activation, actives largely listed as activators. 340,000 tested, 1.8% active. SW480 DNA re-replication, Hoechst DNA content imaging, 48 h; also: % of control where 0% means no effect; nearly all actives have a fitted effect of over 55% in size
#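 Image-based read-out: total Hoechst fluorescence of nuclei (405 nm excitation, 500-530 nm emission), with hits raising the fraction of high-intensity nuclei. SW480 colon cells incubated 48 hr with compounds at 37 C.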
# TSG101-PTAP inh = blocks PTAP/TSG101 interaction to inhibit HIV-1 budding. Q99816. Fluorescence polarization, FITC-PTAP peptide / Tsg101 binding. Potency, µM (titrated, usually from 115 µM), for inactives: top-dose activity change, negative = inhibition, hits mostly inhibitors. 340,000 tested, under 10 active; active = well fitted inhibition curve with a large enough effect in the main read-out, with a control signal flat, not every such curve was filed as active; inconclusive = small, poorly fitted or top-dose-only effect, or effect the other way, or a change in a side signal; inactive = no such curve, though single readings can be large or run the other way; also: % of control where 0% means no effect
# Target sequence (Q99816 whole entry, looked up): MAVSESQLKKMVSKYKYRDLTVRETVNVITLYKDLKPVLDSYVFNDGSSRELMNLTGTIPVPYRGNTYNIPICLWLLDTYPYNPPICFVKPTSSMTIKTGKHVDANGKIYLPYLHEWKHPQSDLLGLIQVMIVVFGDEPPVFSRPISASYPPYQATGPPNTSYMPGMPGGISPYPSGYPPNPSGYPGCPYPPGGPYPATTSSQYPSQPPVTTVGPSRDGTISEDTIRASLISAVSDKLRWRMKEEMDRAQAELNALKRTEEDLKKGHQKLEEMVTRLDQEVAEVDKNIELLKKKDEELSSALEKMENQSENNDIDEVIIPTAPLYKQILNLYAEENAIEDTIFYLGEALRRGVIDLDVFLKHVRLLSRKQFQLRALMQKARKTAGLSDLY
#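 Compounds were pin-transferred onto Tsg101 binding domain (10 uM final) in HEPES pH 7.5 buffer, then FITC-PTAP peptide was added at 50 nM final. After 20 min at RT, polarization reported peptide displacement across a qHTS concentration series.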
# MCF10A rereplic = DNA re-replication induction in MCF 10a cells | MCF 10A DNA re-replication, Hoechst nuclear intensity, 48 h | Potency, µM (series often up to 46.1 µM), for inactives: at the highest dose activity, positive = re-replication, usual class: activators | 350,000 tested, 2.9% active; also: % of control where 0% means no effect; nearly all actives have a fitted effect of over 50% in size
# KB-V1 MDR tox = kills drug-selected multidrug resistant KB-V1 cells | KB-V1 MDR cells viability, CellTiter-Glo, 72 h | Potency, µM (series often up to 46.1 µM), most hits filed as cytotoxic | 400,000 tested, 3.4% active | AID 1347076; also: % is scaled to controls: 0 for no effect and ±100 for the full control effect; nearly all actives have a fitted effect of over 60% in size
#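 qHTS viability screen in drug-selected KB-V1 MDR cells: 72 h compound treatment at 37 degrees C, ATP luminescence end point.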
# KB-3-1 tox = KB-3-1 parental cell cytotoxicity; KB-3-1 viability, CellTiter-Glo ATP luminescence, 72 h; Potency, µM (doses to about 46.1 µM), actives largely listed as cytotoxic; 400,000 tested, 1.4% active; also: % is scaled to controls: 0 for no effect and ±100 for the full control effect; nearly all actives have a fitted effect of over 60% in size
#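 Screening of KB-3-1 cells (DMEM, 10% FBS, phenol-red free) ran from lowest to highest compound concentration; after 72 h at 37 °C viability was read luminescently and curves fitted.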
# * hit, by the source's call; i = inactive; ? = inconclusive; nt = no result given; [ ] = dose if it differs, or a comment. Unless noted, calls follow the shape of the dose curve; as a rule, active = well fitted curve in the direction sought with a large enough effect; inconclusive = small, poorly fitted or top-dose-only effect, or another doubt; inactive = no such curve, though single readings can be large; an effect the other way counts as inactive or inconclusive. Potency is read from the fitted curve at half-maximal effect.
SMILES,RGS4 inh,SW480 rereplic,TSG101-PTAP inh,MCF10A rereplic,KB-V1 MDR tox,KB-3-1 tox
C=C(C)Cn1c(SCC(=O)Nc2cc(C)ccc2C)nc2sc3c(c2c1=O)CCCC3,-23%,nt,nt,nt,i,i
COc1ccc2c(CNCc3ccc(C)o3)c(C(=O)O)n(Cc3ccccc3C)c2c1,-7%,nt,nt,nt,i,i
c1ccc(COc2ncnc3c2ncn3CCCN2CCN(Cc3cccc4ccccc34)CC2)cc1,nt,nt,nt,nt,?,15µM*
O=C(NC1CCN(Cc2ccc(Cl)cc2)CC1)c1cn(-c2ccccc2)nc1-c1cccnc1,18%,6%,-7%,21µM*,i,?
COc1ccc(OCCCC(=O)Nc2ccc3c(c2)OCCO3)cc1,-17%,27%,-6%,21µM*,?,i
CCN(CC)CCNc1nc2cc(OC)c(OC)cc2c2nc(-c3ccccc3)nn12,-5%[11.4 µM],18%,-5%,19%,9.2µM*,16µM*
CCN(CC(=O)Nc1ccc(OC)c(OC)c1)S(=O)(=O)c1ccc(C)cc1,15%,-5%,-1%,1%,13µM*,i
Cc1ccc(C(=O)Nc2cccc(O)c2)cc1S(=O)(=O)N1CCCCCC1,12%,?,52%,?,i,?
CCCCC(=O)NC(c1ccccc1OC)c1ccc2cccnc2c1O (configuration not stated),23%[11.4 µM],0.73µM*,-3%,26%,?,6.5µM*
Cc1ccc(NC(=O)CSc2nc3ccccc3c(=O)n2CCCC(=O)N2CCCC2)cc1,-28%,?,-8%,6%,?,6.3µM*
CC1CCCCN1C(=O)CSc1ccc(-c2ccc(F)cc2)nn1 (configuration not stated),-1%,-3%,-10%,-1%,12µM*,i
COCCCNC(=O)c1ccc2c(c1)N=C(C)c1c(C)ccc(C)c1S2,14%,nt,nt,nt,0.052µM*,0.016µM*
CC(C)(C)SCCNC(=O)c1ccccc1,17%,0%,-5%,-3%,i,i
Cc1ccc(NC(=O)Cc2ccc(Cl)c(Cl)c2)cc1S(=O)(=O)N(C)C,2%,?,-2%,?,2.6µM*,23µM*
Clc1ccc(OCc2cn3cccnc3n2)c2ncccc12,-25%,-8%,-3%,-2%,i,i
N#C/C(=C(\O)c1cc(Cl)sc1Cl)c1nc2ccccc2[nH]1,-4%,?,-7%,21µM*,i,i
Cn1c2c(c(=O)[nH]c1=O)C(c1cccc(O)c1)C1=C(N2)c2ccccc2C1=O (configuration not stated),4%,10µM*,0%,?,i,16µM*
C(#CCN1CCCC1)CC(c1ccccc1)c1ccccc1,-1%,4%,-2%,13µM*,?,i
O=C(CSc1nnnn1-c1ccccc1F)NNC(=O)c1ccco1,5%,-31%,-3%,?,i,i
COc1cc(NC(=O)CCn2nc(C)c(S(=O)(=O)N3CCCCC3)c2C)cc(OC)c1OC,5%,nt,nt,nt,nt,nt
COc1ccccc1CNc1cc(-c2ccccc2)nc2nncn12,-17%,nt,nt,nt,i,i
COCCCNC(=O)c1cc(-c2cccnc2)nc2ccccc12,-15%,-3%,-2%,3%,i,i
C=C1C(c2ccc(C)cc2)=CCc2cc(C)cc(C)c21,100%[56.9 µM],nt,nt,nt,nt,nt
CCOC(=O)c1c(NC(=O)CSc2nnc(-c3c[nH]c4ccccc34)n2CCOC)sc2c1CCCC2,-22%,?,0%,15%,i,18µM*
CCS(=O)(=O)c1ncc(N(Cc2ccco2)Cc2sccc2C)c(C(=O)Nc2cc(C)ccc2C)n1,-7%,nt,nt,nt,i,i
SMILES,RGS4 inh,SW480 rereplic,TSG101-PTAP inh,MCF10A rereplic,KB-V1 MDR tox,KB-3-1 tox
COc1ccc(C2CC(c3ccc(C(F)(F)F)cc3)=NN2c2ccc(S(N)(=O)=O)cc2)cc1 (configuration not stated),-30%,0.52µM*,1%,?,i,?
CCOc1cc(S(=O)(=O)n2cc(-c3ccc(F)cc3)c(N)n2)cc(OCC)c1OCC,-8%,?,-6%,15%,16µM*,?
Fc1ccc(C2=CSC3=NCCN23)cc1,3%,4%,-1%,-3%,i,i
COC(=O)c1ccccc1NC(=O)c1noc2c1CSc1ccccc1-2,-5%,nt,nt,nt,nt,nt
O=C(Nc1ccc(Oc2c(F)c(F)c(F)c(F)c2F)cc1)OC1CCN2Cc3ccccc3N=C12 (configuration not stated),-27%,13µM*,-1%,13µM*,?,8.2µM*
Cc1nc(N2CCN(c3ccccn3)CC2)c2c(C)c(C(=O)Nc3ccccc3F)sc2n1,-26%,-5%,3%,1%,?,21µM*
COc1ccc(-c2noc(-c3ccccc3C(=O)NCc3ccco3)n2)cc1OC,-27%,-4%,0%,?,3.7µM*,i
COc1ccc2c(c1)c(=O)c(C(=O)c1ccccc1)cn2Cc1ccc(C)cc1,4%,?,-3%,?,18µM*,?
N#CC1=C(N)OC2=C(CN(Cc3ccccc3)C/C2=C\c2cccnc2)C1c1cccnc1 (configuration not stated),-28%,-1%,2%,9%,i,i
Cc1ccc(C(=O)CSc2nc(C)cc(C)c2C(=O)Nc2cccc(C)c2)cc1,1%,nt,nt,nt,i,i
Cc1nc2sc(C(=O)N(C)c3ccccc3)c(NC(=O)c3ccccc3Cl)c2c(C)c1C,2%,nt,nt,nt,i,i
CC(C)(C)n1ncc2c(=O)n(CC(=O)NCc3ccc(F)cc3)cnc21,4%,?,-2%,?,9.2µM*,9.2µM*
Oc1cccc2ccc(/C=C/c3ccccc3Br)nc12,1%,6.5µM*,0%,?,?,?
C[C@]12CC[C@@H]3c4ccc(O)cc4CC[C@H]3[C@@H]1CCC2OC(=O)CCC1CCCC1 (some centres not stated),nt,?,nt,24µM*,nt,nt
Cn1nnnc1Sc1ncnc2scc(-c3ccc(Cl)cc3)c12,-25%,15%,nt,8%,?,?
Cc1csc2nc(-c3cccc(NC(=O)c4cccc(F)c4)c3)cn12,-32%,nt,nt,nt,?,i
Cc1nn(Cc2ccccc2)c(Cl)c1C(=O)OCc1nnc(-c2ccccc2)o1,-9%,-1%,0%,?,7.3µM*,i
CC(=O)/C(N=Nc1ccc(C(=O)O)cc1[N+](=O)[O-])=C(\C)O,13%,-22%,2%,6%,?,i
CC(C)(C)c1ccc(S(=O)(=O)/C=C\C#N)cc1,-163%[56.9 µM],nt,nt,nt,nt,nt
